A selection: hits, their analogues and other compounds. The true share with any hit is near 2.8%.
PglD inh: PglD (C. jejuni) enzyme inhibition; purified PglD enzyme, DTNB colorimetric CoA detection; 360,000 compounds, 0.098% hits; AID 602405; inhibition, % at 12.5 µM; in the data active = inhibition above about 16%, passing the limit was not always enough
PvdQ inh: blocks Pseudomonas aeruginosa PvdQ acylase activity. purified PvdQ acylase, fluorescence plate reader. inhibition, % at 10 µM. 340,000 compounds, 0.063% hits. AID 488965; in the data active = inhibition above about 30%, passing the limit was not always enough;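 note: 0% = vehicle neutral wells and 100% = reference inhibitor wells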
SIRT5 inh: sirtuin-5 (human) deacylase inhibition; AID 652115; inhibition, % at 15 µM; Q9NXA8; 330,000 compounds, 1.1% hits; Purified SirT5, succinyl-peptide AMC, trypsin-coupled fluorescence; in the data active = inhibition above about 15%
dFosB act: enhances mouse delta FosB homodimer DNA binding; activation, % at 25 µM; P13346; purified delta FosB, TAMRA-CDK5 oligo fluorescence polarization; percent of positive-control signal above neutral wells; 340,000 compounds, 0.99% hits;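 active = mean activation above about 17%, with every replicate also reaching it, limit read from the data, passing the limit was not always enough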
Target sequence (P13346 whole entry, looked up): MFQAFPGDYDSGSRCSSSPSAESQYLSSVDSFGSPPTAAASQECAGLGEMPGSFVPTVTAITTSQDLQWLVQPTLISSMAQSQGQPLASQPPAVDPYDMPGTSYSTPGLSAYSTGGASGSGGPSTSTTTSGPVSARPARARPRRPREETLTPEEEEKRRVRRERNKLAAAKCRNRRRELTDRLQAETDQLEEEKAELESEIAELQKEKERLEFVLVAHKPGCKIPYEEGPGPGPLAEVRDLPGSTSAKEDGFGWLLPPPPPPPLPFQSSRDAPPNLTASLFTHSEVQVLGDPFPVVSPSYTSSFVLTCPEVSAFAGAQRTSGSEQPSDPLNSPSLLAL
FGF22 binding: shifts melting point of recombinant human FGF22; Q9HCT0; activity (Tm shift, normalised), % at 9.99 µM; recombinant FGF22 thermal shift, SYPRO orange fluorescence; percent of sucrose octasulfate shift, DMSO zero; 340,000 compounds, 1.5% hits;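 active = mean Tm shift, scaled 0 neutral to 100 positive control, at about 1.3% or above, every replicate too, limit read from the data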
Target sequence (Q9HCT0 whole entry, looked up): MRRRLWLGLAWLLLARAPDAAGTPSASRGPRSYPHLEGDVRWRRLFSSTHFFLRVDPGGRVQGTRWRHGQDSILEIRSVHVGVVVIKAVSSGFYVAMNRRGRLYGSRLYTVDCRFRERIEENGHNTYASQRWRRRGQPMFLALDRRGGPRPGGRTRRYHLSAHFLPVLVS
CDK5 p35 inh: CDK5/p35 (human) kinase inhibition | Q00535+Q15078 | Recombinant CDK5/p35, ADP-Glo luminescence, 60 min | AID 488839 | 330,000 compounds, 0.01% hits | inhibition, % at 10 µM;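 active = highest replicate inhibition of at least 50% and at least 75% of replicates reaching 50%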;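 note: plate controls were DMSO neutral control for no effect and GW8510 at 10 µM for full effect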
Starred values were filed as active, the others as inactive; . = no result shown; ! = repeats disagree.

SMILES	PglD inh	PvdQ inh	SIRT5 inh	dFosB act	FGF22 binding	CDK5 p35 inh
O=C(Cc1c(F)cccc1Cl)Nc1cccnc1	-3	-3	-7	-4	0	-2
CCOC(=O)CSc1nc(-c2ccccc2)nc2ccc(C)cc12	.	4	-5	-6	43*	0
C[C@H](CO)N1C[C@H](C)[C@H](CN(C)Cc2ccncc2)Oc2cc(Br)ccc2S1(=O)=O	-4	.	15*	.	0	.
C[C@H](CO)N1C[C@H](C)[C@H](CN(C)C(=O)Nc2ccccc2)Oc2cc(C#CC3(O)CCCC3)ccc2S1(=O)=O	1	.	5	.	0	.
C[N+]1(CC(=O)OCCCc2ccccc2)CCCC1	.	-6	0	-9	0	0
CCCCCCCCSc1nnc2[nH]c(=O)cc(N)n12	.	-14	-1	-3	43*	0
COc1cc2[nH]c(=O)n(CCC(=O)N3CC=C(c4ccccc4)CC3)c(=O)c2cc1OC	.	-6	.	-11	.	-1
CCn1c(SC)nnc1-c1nn(-c2ccccc2)ccc1=O	2	8	-2	-3	43*	1
CN(C)S(=O)(=O)c1cccc(NC(=O)COC(=O)/C=C/c2ccc(Br)o2)c1	5	-6	-1	-10	0	0
O=C(Nc1cccc(F)c1)N1CCCCN2[C@@H](CO)[C@H](c3ccc(C#Cc4ccccc4)cc3)[C@@H]2C1	0	.	6	.	-1	.
Cc1cc(NC(=O)c2cc(-c3ccncc3)nc3c(C)cccc23)no1	18	3	.	-11	.	-3
O=C1Nc2ccccc2C1=Nc1ccc(-c2nnc3n2CCCCC3)cc1	-3	-11	.	1	43*	-1
CN1CCN(S(=O)(=O)c2cc([N+](=O)[O-])ccc2Cl)CC1	.	3	-3	3	43*	-1
Cn1nc(SCc2ccccc2)c(=O)[nH]c1=O	-1	.	.	.	43*	.
COc1ccc(NC(=O)N[C@H]2C=C[C@@H](CC(=O)NCc3ccccn3)O[C@@H]2CO)cc1	0	.	-9	.	0	.
COc1cccc(C(=O)N2C[C@H]3[C@@H](c4ccccc42)[C@H](CO)N3Cc2ccccc2F)c1	1	.	2	.	0	.
O=C(NC(=O)c1ccccc1)Nc1ccc(-c2cnco2)cc1	-7	.	-3	.	0	.
O=C(/C=C/c1ccc(OCCCF)cc1)Nc1ccnc(-c2cccnc2)n1	3	-10	-4	4	44*	0
CN1C(=O)c2cc(NC(=O)c3cccc(F)c3)ccc2OC[C@@H]2O[C@H](CC(=O)O)CC[C@@H]21	-5	.	.	.	0	.
COC(=O)[C@H](Cc1c[nH]c2ccccc12)NC(=O)NCc1ccc(OC)c(OC)c1	5	4	30*	-14	0	1
C[C@H](CO)N1C[C@H](C)[C@@H](CN(C)S(C)(=O)=O)Oc2ccc(NC(=O)CCN3CCOCC3)cc2C1=O	1	2	23*!	-1	0	-2
CCOc1cc(C(=O)Nc2cccc(C(C)=O)c2)ccc1OCC(=O)N1CCCCC1	.	-1	-5	-13	44*	1
CCOC(=O)c1cnc2nc(N3CCOCC3)nn2c1N	.	17	-5	-1	0	2
C[C@@H]1CN([C@H](C)CO)C(=O)c2cc(C#Cc3ccc(F)cc3)cnc2O[C@@H]1CN(C)C	2	.	-2	.	0	.
CCOC(=O)/C=C(\C)Sc1cc(=O)oc2ccccc12	0	49*	.	-4	.	3
SMILES	PglD inh	PvdQ inh	SIRT5 inh	dFosB act	FGF22 binding	CDK5 p35 inh
CNC(=O)C[C@@H]1CC[C@@H]2[C@H](COc3ccc(NC(=O)c4ccccc4OC)cc3C(=O)N2C)O1	4	.	2	.	0	.
CCCNC(=O)c1cc(S(=O)(=O)N2CCc3ccccc32)cn1C	8	-13	0	2	0	1
Cc1ccc(/C=N/NC(=O)CNC(=O)c2ccc(C)c([N+](=O)[O-])c2)o1	.	2	-1	-3	0	-1
COc1ccc2c(c1OC)C(=O)N1N=C(c3ccc(F)cc3)CC21 (configuration not stated)	.	-3	3	-2	44*	-3
COc1ccc(C(=O)Nc2nc3ccc(OC)cc3s2)cc1	1	0	-1	-13	0	1
COc1ccc(-c2csc3nc[nH]c(=O)c23)cc1	.	-4	23*	4	0	0
CCN(CC)S(=O)(=O)c1ccc(NC(=S)NC(=O)C(C)C)cc1	.	-8	-1	-2	0	-1
COCCN(C(=O)COC(=O)/C=C/c1cccs1)c1c(N)n(Cc2ccccc2)c(=O)[nH]c1=O	-1	6	-12	13	0	0
O=C(c1ccccc1F)N1CC2(C1)[C@H](c1ccccc1)[C@H](CO)N2CC1CCCC1	.	.	4	.	.	.
CC(=O)c1ccc(N2CCN(S(=O)(=O)c3cccc4nsnc34)CC2)cc1	.	5	0	3	43*	-1
C[C@@H]1CCCCO[C@H](CN(C)S(C)(=O)=O)[C@@H](C)CN([C@H](C)CO)C(=O)c2cc(NS(=O)(=O)c3cccs3)ccc2O1	-1	.	-4	.	0	.
C[C@@H]1CN([C@H](C)CO)C(=O)c2ccccc2-c2ccccc2CO[C@H]1CN(C)S(=O)(=O)c1cccs1	1	.	18*	.	0	.
Cc1ccc(C(=O)c2cc(C)sc2N)cc1	.	-6	10	-1	43*	2
CC(C)CC1NC(=O)N(CCCCN2C(=O)c3ccccc3C2=O)C1=O (configuration not stated)	.	1	-2	2	44*	4
COc1ccc(CCNc2nc(=S)[nH]c3cc(OC)c(OC)cc23)cc1OC	.	1	-1	11	43*	0
